Test [1] can be described thus: NCI Yeast Anticancer Drug Screen. Data for the rad50 strain (AID 155).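 Also: 0% = growth of vehicle-only cultures of the same strain.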 The settings on record: S. cerevisiae rad50 strain growth inhibition, hits give high values. A digest of the protocol: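 Inhibition values express reduced yeast growth in compound-treated cultures relative to vehicle-treated controls.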
The nature of test [2]: NCI Yeast Anticancer Drug Screen. Data for the mec2-1 strain (AID 157). The note with it: S. cerevisiae mec2-1 strain, hits give high values. A digest of the protocol: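 mec2-1 yeast strain, carrying an alteration in DNA damage repair or cell cycle control, was exposed to compounds; growth inhibition was measured relative to vehicle-treated controls.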
Test [3] in a line: NCI Yeast Anticancer Drug Screen. Data for the sgs1 mgt1 strain (AID 161).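 Also: 0% = growth of cultures given vehicle only.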 The note with it: S. cerevisiae sgs1 mgt1 strain, hits give high values. The method, boiled down: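 Compounds are added to genetically altered yeast, and growth is compared with cultures given vehicle alone to give percent inhibition.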
Test [4] is described as follows: NCI Yeast Anticancer Drug Screen. Data for the cln2 rad14 strain (AID 165).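 Also: 0% = growth equal to vehicle treated cultures.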 The note with it: S. cerevisiae cln2 rad14 strain, hits give high values. A digest of the protocol:
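Yeast carrying cln2 and rad14 alterations (cell cycle control and DNA damage repair) were exposed to compounds. Growth inhibition was measured against vehicle-treated controls.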

Test [5] can be described thus: NCI Yeast Anticancer Drug Screen. Data for the bub3 strain (AID 167). The note with it: S. cerevisiae bub3 mutant strain, hits give high values. The method, boiled down:
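Steps: expose the mutant yeast strain to compound; grow alongside vehicle-treated cultures; measure growth; express inhibition against the vehicle cultures.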

The nature of test [6]: NCI Yeast Anticancer Drug Screen. Data for the mlh1 rad18 strain (AID 175). The note with it: S. cerevisiae mlh1 rad18 strain growth inhibition, hits give high values. The method, boiled down: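 Growth inhibition of the yeast strain was measured after compound exposure and expressed relative to vehicle-treated controls. The strain carries defined defects in DNA damage repair.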

[7] abbreviates: at 5.0 µM (retest, dose inferred, filed as 0.5).
The mark [8] stands for this setting: at 50.0 µM (retest, dose inferred, filed as 5.0).

“And” between values parts separate entries of the source, which are not always exact repeats. Identical values can stand only once. This is part of a sample that, as a whole, favours compounds with a hit. Of some 79,000 tested, about 15% had one in any assay. Unmarked numbers belong to inactive results. The source made the active and inactive calls. Rule as the data show it: active = growth inhibition above about 70%; inactive = the rest.

In the case of `COC([CH2][Hg][n]1cnc2c1c(=O)n(C)c(=O)n2C)CN1C(=O)c2ccccc2S1(=O)=O` (configuration not stated), the growth inhibition in test [1] (setting [7]) was 9%; in test [1] (setting [8]), 94% (active); in test [1] (at 50.0 µM) it was 96.8% (active); in test [2] (setting [7]), 20%; in test [2] (setting [8]) it was 84% (active); in test [2] (at 50.0 µM), 95.3% (active). Further, the growth inhibition in test [3] (setting [7]) is -2%; in test [3] (setting [8]), 89% (active); in test [3] (at 50.0 µM) it was 87.7% (active); in test [4] (setting [7]) it was -11%; in test [4] (setting [8]), 69%; in test [4] (at 50.0 µM), 87.2% (active). Moreover, the growth inhibition in test [5] (setting [7]) was -1%; in test [5] (setting [8]) it was 89% (active); in test [5] (at 50.0 µM) it was 95.1% (active); in test [6] (setting [7]), -1%; in test [6] (setting [8]), 95% (active); in test [6] (at 50.0 µM), 97% (active).

Consider `[Cl][Pt+2][Cl].[NH-]C1CCCC2CCC[N-]C12` (configuration not stated), for which the growth inhibition in test [1] (setting [7]) is 34%; in test [1] (setting [8]) it was 97% (active); in test [1] (at 50.0 µM), 20.6%; in test [2] (setting [7]), 24%; in test [2] (setting [8]), 77% (active); in test [2] (at 50.0 µM), 60.4%. Besides, the growth inhibition is 55% in test [3] (setting [7]); 98% (active) in test [3] (setting [8]); 57.8% in test [3] (at 50.0 µM); 50% in test [4] (setting [7]); 86% (active) in test [4] (setting [8]); 34% in test [4] (at 50.0 µM). Also, the growth inhibition in test [5] (setting [7]) was 52%; in test [5] (setting [8]), 84% (active); in test [5] (at 50.0 µM), 38.5%; in test [6] (setting [7]) it was 18%; in test [6] (setting [8]), 97% (active); in test [6] (at 50.0 µM), 76.1% (active).

As to `Cc1ccccc1NC(=O)CBr`, the growth inhibition is 39% in test [1] (setting [7]); 98% (active) in test [1] (setting [8]); 98.5% (active) in test [1] (at 50.0 µM); 12% in test [2] (setting [7]); 99% (active) in test [2] (setting [8]); 98.6% (active) in test [2] (at 50.0 µM). The growth inhibition in test [3] (setting [7]) was 37%; in test [3] (setting [8]) it was 99% (active); in test [3] (at 50.0 µM) it was 99.3% (active); in test [4] (setting [7]) it was 18%; in test [4] (setting [8]), 98% (active); in test [4] (at 50.0 µM), 95.5% (active). Further, the growth inhibition is -38% in test [5] (setting [7]); 99% (active) in test [5] (setting [8]); 98.2% (active) in test [5] (at 50.0 µM); 37% in test [6] (setting [7]); 99% (active) in test [6] (setting [8]); 98.3% (active) in test [6] (at 50.0 µM).

In the case of `Cn1cnc(C(=N)[Se])c1N`, the growth inhibition in test [1] (setting [7]) was 63%; in test [1] (setting [8]), 94% (active); in test [1] (at 50.0 µM), 83.4% (active); in test [2] (setting [7]) it was 30%; in test [2] (setting [8]) it was 91% (active); in test [2] (at 50.0 µM), 71% (active). The growth inhibition in test [3] (setting [7]) was 27%; in test [3] (setting [8]), 53%; in test [3] (at 50.0 µM) it was 30.8%; in test [4] (setting [7]), 2%; in test [4] (setting [8]), 15%; in test [4] (at 50.0 µM), -24.8%. In addition, the growth inhibition was 51% in test [5] (setting [7]); 94% (active) in test [5] (setting [8]); 91.4% (active) in test [5] (at 50.0 µM); 78% (active) in test [6] (setting [7]); 94% (active) in test [6] (setting [8]); 67.7% in test [6] (at 50.0 µM).

Regarding `O=C(CI)c1ccc[nH]1`, the growth inhibition in test [1] (setting [7]) was 65%; in test [1] (setting [8]), 99% (active); in test [1] (at 50.0 µM) it was 99.3% (active); in test [2] (setting [7]), 79% (active); in test [2] (setting [8]), 99% (active); in test [2] (at 50.0 µM), 99.3% (active). Also, the growth inhibition is 74% (active) in test [3] (setting [7]); 99% (active) in test [3] (setting [8]); 99.5% (active) in test [3] (at 50.0 µM); 96% (active) in test [4] (setting [7]); 99% (active) in test [4] (setting [8]); 99.2% (active) in test [4] (at 50.0 µM). Also, the growth inhibition in test [5] (setting [7]) was 97% (active); in test [5] (setting [8]), 97% (active); in test [5] (at 50.0 µM), 99.4% (active); in test [6] (setting [7]), 74% (active); in test [6] (setting [8]), 97% (active); in test [6] (at 50.0 µM) it was 99.3% (active).

With `CC[n+]1c(-c2ccccc2)c2cc(N)ccc2c2ccc(N)cc21`, the growth inhibition in test [1] (setting [7]) was 39% and 29%; in test [1] (setting [8]), 91% (active) and 92% (active); in test [1] (at 50.0 µM), 81.6% (active) and 83.3% (active); in test [2] (setting [7]), 7% and -18%; in test [2] (setting [8]) it was 45% and 13%; in test [2] (at 50.0 µM), 3.7% and 3.85%. Besides, the growth inhibition in test [3] (setting [7]) is -4% and -13%; in test [3] (setting [8]), 16% and 27%; in test [3] (at 50.0 µM), 23.3% and 32.1%; in test [4] (setting [7]) it was 2% and -6%; in test [4] (setting [8]), 27% and 40%; in test [4] (at 50.0 µM), 11.8% and 34.9%. In addition, the growth inhibition in test [5] (setting [7]) was -7% and -2%; in test [5] (setting [8]) it was 27% and 24%; in test [5] (at 50.0 µM) it was 52.9% and 5.2%; in test [6] (setting [7]), -17% and -4%; in test [6] (setting [8]), 25% and 20%; in test [6] (at 50.0 µM) it was 20.2% and 34.6%.

Take `O=c1oc2ccccc2c(O)c1C1c2c(c3ccccc3oc2=O)Oc2c1c(=O)oc1ccccc21`: the growth inhibition in test [1] (setting [7]) is 9%; in test [1] (setting [8]), 96% (active); in test [1] (at 50.0 µM) it was 85% (active); in test [2] (setting [7]) it was 2%; in test [2] (setting [8]) it was 97% (active); in test [2] (at 50.0 µM) it was 91.2% (active). In addition, the growth inhibition in test [3] (setting [7]) is 2%; in test [3] (setting [8]), 97% (active); in test [3] (at 50.0 µM) it was 88.5% (active); in test [4] (setting [7]), 12%; in test [4] (setting [8]) it was 97% (active); in test [4] (at 50.0 µM), 87.3% (active). In addition, the growth inhibition in test [5] (setting [7]) was 9%; in test [5] (setting [8]), 97% (active); in test [5] (at 50.0 µM), 84.9% (active); in test [6] (setting [7]), 10%; in test [6] (setting [8]), 97% (active); in test [6] (at 50.0 µM) it was 92% (active).

Take `C=C(C)C1(CCCC)C(=O)NC(=S)NC1=O`: the growth inhibition in test [1] (setting [7]) was 0%; in test [1] (setting [8]), 60%; in test [1] (at 50.0 µM), 29.9%; in test [2] (setting [7]) it was -18%; in test [2] (setting [8]) it was 49%; in test [2] (at 50.0 µM) it was 11.8%. The growth inhibition was -14% in test [3] (setting [7]); 61% in test [3] (setting [8]); 34.8% in test [3] (at 50.0 µM); -18% in test [4] (setting [7]); 51% in test [4] (setting [8]); -28.1% in test [4] (at 50.0 µM). In addition, the growth inhibition in test [5] (setting [7]) is -7%; in test [5] (setting [8]), 45%; in test [5] (at 50.0 µM), 39%; in test [6] (setting [7]), -2%; in test [6] (setting [8]), 85% (active); in test [6] (at 50.0 µM), 40%.

On to `COC1=C(C)C(=O)C2=C(C1=O)C(CO)N1C(C#N)C3CC4C(C1C2N1CCOC41)N3C` (configuration not stated), for which the growth inhibition is 39% in test [1] (setting [7]); 51% in test [1] (setting [8]); 75.8% (active) and 75.5% (active) in test [1] (at 50.0 µM); 9% in test [2] (setting [7]); 52% in test [2] (setting [8]); 85.8% (active) and 89.7% (active) in test [2] (at 50.0 µM). The growth inhibition in test [3] (setting [7]) is 20%; in test [3] (setting [8]), 47%; in test [3] (at 50.0 µM) it was 77.3% (active) and 77.7% (active); in test [4] (setting [7]) it was 44%; in test [4] (setting [8]), 80% (active); in test [4] (at 50.0 µM), 85.1% (active) and 85% (active). Further, the growth inhibition in test [5] (setting [7]) is 19%; in test [5] (setting [8]) it was 76% (active); in test [5] (at 50.0 µM), 83.2% (active) and 87.9% (active); in test [6] (setting [7]), 19%; in test [6] (setting [8]) it was 49%; in test [6] (at 50.0 µM), 78.7% (active) and 81% (active).

The values are drawn from PubChem BioAssay (NCI).
